Screens from PubChem BioAssay.
Only some compounds are listed: those with a hit (about 8.3% of all), similar ones and a draw of the others.
HCMV antiviral: human cytomegalovirus inhibition | HFF cells, HCMV-luciferase reporter, 72 h; hits give low values | activity change, negative = inhibition, % at 57.5 µM | hit rate 4.5% among 410,000; in the data active = activity change below about -60%; inconclusive = no clear call, values can overlap the other calls; inactive = above about -39%
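Two-dose cell screen: HFF monolayers treated with compounds and infected with luciferase-expressing HCMV at 1 PFU/cell, 72 h at 37C, then lysed for luciferase measurement.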
FMDV inh: antivirals against foot and mouth disease virus | Potency, µM (highest dose often 57.9 µM), for the others: top-dose activity change, negative = inhibition, actives largely listed as inhibitors | hit rate 1.2% among 410,000 | FMDV antiviral cell-based qHTS | AID 1159524; calls by dose curve; tested in HEK293T cells; note: read-out not given here; potency is the fitted concentration of half-maximal effect; nearly all actives have a fitted effect of over 45% in size
FBPA Giardia inh: blocks Giardia fructose-bisphosphate aldolase activity. A8B2U2. purified Giardia FBPA. Potency, µM (titrated, usually from 59.6 µM), without a hit: at the top dose activity, negative = inhibition, hits mostly inhibitors. hit rate 0.71% among 290,000. AID 2451; note: potency is the fitted concentration of half-maximal effect; nearly all actives have a fitted effect of over 55% in size
Target sequence (A8B2U2 whole entry, looked up): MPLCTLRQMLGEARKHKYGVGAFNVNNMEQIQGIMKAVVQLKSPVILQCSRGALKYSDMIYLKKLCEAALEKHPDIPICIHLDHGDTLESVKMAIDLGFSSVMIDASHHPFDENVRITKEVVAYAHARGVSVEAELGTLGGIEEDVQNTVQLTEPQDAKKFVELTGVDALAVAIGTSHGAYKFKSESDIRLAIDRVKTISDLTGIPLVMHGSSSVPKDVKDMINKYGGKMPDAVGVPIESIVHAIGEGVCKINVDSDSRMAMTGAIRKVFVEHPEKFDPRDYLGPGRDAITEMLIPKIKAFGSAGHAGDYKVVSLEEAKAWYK
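40 nM FBPA preincubated 10 min at RT with compound (up to 57.5 uM final), then substrate plus GAPDH/TPI/NAD/arsenate coupling and diaphorase/resazurin added. Fluorescence read after 20 min at RT, 525/598 nm.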
Marburg entry inh: inhibitors of Marburg virus binding or cell entry | Marburg virus pseudotyped entry inhibition, cell reporter | Potency, µM (top dose mostly 37.8 µM), inactives show at the highest dose activity change, negative = inhibition, hits mostly inhibitors | hit rate 1.8% among 300,000 | AID 540276; calls by dose curve; tested in HEK293 cells; note: potency is the fitted concentration of half-maximal effect
HCV inh: blocks hepatitis C virus; Huh7.5.1 HCVcc-Cre infection, luciferase reporter, 44 h; Potency, µM (highest dose often 41.8 µM), inactives show at the top dose activity change, negative = inhibition, most hits filed as inhibitors; hit rate 3.4% among 340,000; note: potency is the fitted concentration of half-maximal effect
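A cell-based infection assay in which seeded cells (1,000 per well) receive test compound after 4 h, are inoculated with HCVcc-Cre at approximately 0.5 moi, and are incubated 44 h before luminescence detection.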
LASV entry inh: inhibitors of Lassa virus binding or cell entry. Lassa virus pseudotype entry inhibition, cell reporter. Potency, µM (doses to about 37.9 µM), for inactives: at the highest dose activity change, negative = inhibition, most hits filed as inhibitors. hit rate 1.2% among 300,000; calls by dose curve; tested in HEK293 cells; note: potency is the fitted concentration of half-maximal effect; nearly all actives have a fitted effect of over 50% in size
An asterisk follows results filed as active; u = inconclusive; x = not tested or not shown; [ ] = dose if it differs, or a comment. Unless noted, calls come from the whole dose curve; as a rule, active = well fitted curve in the direction sought with a large enough effect; inconclusive = small, poorly fitted or top-dose-only effect, or another doubt; inactive = no such curve, though single readings can be large; an effect the other way counts as inactive or inconclusive. % is set by controls: 0 for no effect and ±100 for the full control effect.

SMILES	HCMV antiviral	FMDV inh	FBPA Giardia inh	Marburg entry inh	HCV inh	LASV entry inh
NNc1nnc2c3cc(F)ccc3n(Cc3ccccc3)c2n1	-95*	5%	-6%	u	u	u
COc1ccc2nc3cc(Cl)ccc3c(Nc3ccc(O)c(CN4CCN(C)CC4)c3)c2c1	17	1%	x	4.5µM*	u	u
CCN1C(=O)c2ccccc2Sc2ccc(NC(=O)Nc3cc(C)cc(C)c3)cc21	-99*	u	x	5%[46.1 µM]	x	0%[46.1 µM]
Cc1cc(=O)n2c3ccccc3n(CC(O)CN3CCOCC3)c2c1C#N (centres undefined)	-16	-24%	2%	-8%[46.1 µM]	u	-10%[46.1 µM]
O=C(NC1CCN(Cc2ccccc2)CC1)c1cccc(S(=O)(=O)Nc2ccc(Br)cc2)c1	-69*	-20%	x	u	u	u
O=C(OC[C@H]1O[C@@H](OC(=O)c2cc(O)c(O)c(OC(=O)c3cc(O)c(O)c(O)c3)c2)[C@H](OC(=O)c2cc(O)c(O)c(OC(=O)c3cc(O)c(O)c(O)c3)c2)[C@@H](OC(=O)c2cc(O)c(O)c(OC(=O)c3cc(O)c(O)c(O)c3)c2)[C@@H]1OC(=O)c1cc(O)c(O)c(OC(=O)c2cc(O)c(O)c(O)c2)c1)c1cc(O)c(O)c(OC(=O)c2cc(O)c(O)c(O)c2)c1	x	-12%	x	x	11µM*	x
CC(=O)c1cc(-c2ccccc2)n(CCC(=O)NC2CCCCCCC2)c1C	-33	0%	2%	-67%	u	6%
COc1ccc(NS(=O)(=O)c2cc(NC(=O)C3CCCO3)ccc2N2CCCCC2)cc1 (centres undefined)	-64*	76%	-8%	u	u	u
CN(C)c1ncc2nc(-c3ccccc3)c(=O)n(Cc3ccc(F)cc3)c2n1	x	-12%	0%	x	x	x
CCc1cc2c(nc1CC)CCN(CCC(C)=NO[C@@H]1O[C@H](COC(C)=O)[C@@H](OC(C)=O)[C@H](OC(C)=O)[C@@H]1OC(C)=O)C2	x	x	x	-19%[14.2 µM]	x	x
COc1cccc(OCC(=O)Nc2ccc(OC)c(OC)c2)c1	-23	0%	0%	2%[46.1 µM]	0.63µM*	0%
CC(=O)OC[C@@H]1O[C@@H](O/N=C2/C[C@@H](O)[C@@H](O)[C@@H]3[C@@H]4C(=O)N(c5cccc(Oc6ccccc6)c5)C(=O)[C@H]4CC[C@H]23)[C@H](OC(C)=O)[C@H](OC(C)=O)[C@@H]1OC(C)=O	x	x	-3%[12.9 µM]	x	x	x
Cc1nnc(N2CCC(C(=O)NCCc3ccccc3)CC2)c2nn(-c3ccc(Cl)cc3)c(C)c12	-11	0%	x	x	x	12%[46.1 µM]
COc1ccc(CCNC(=O)CSc2nnnn2-c2cccc(C(C)=O)c2)cc1OC	-3	-3%	x	12%[46.1 µM]	x	8%[46.1 µM]
Cc1c(Cl)cccc1NC(=S)NCc1ccccc1	-78*	56%	x	1%	-17%	7%
CCCC[C@@H]1CCCO[C@@](C(=O)NCc2ccccc2)(C(F)(F)F)C1	x	x	3%	x	x	x
c1ccc(Nc2nc3ccccc3[nH]2)nc1	-68*	-2%	-15%	-26%	-2%	u
COc1ccc(-n2c(CCC(=O)O)ccc2-c2ccccc2)c(OC)c1	-12	7%	x	u	x	u
CCCCSCCCNC(=O)c1cc(-c2cccnc2)nc2ccc(S(=O)(=O)N3CCC(C)CC3)cc12	20	-9%	x	x	x	25%[46.1 µM]
CN(CC(=O)NC1CCCc2ccccc21)S(=O)(=O)c1cccs1 (centres undefined)	-74*	-10%	8%	u	-28%	8%
CC1(C)SC2C(NC(=O)Cc3ccccc3)C(=O)N2C1C(=O)O (centres undefined)	x	-2%	-2%	x	x	x
CCN1CCN(c2ccc(S(=O)(=O)N3CCCCC3)cc2NC(=O)c2ccc(F)cc2)CC1	4	-7%	4%	u	-17%	11%
COC(=O)CC1=C(C(=O)OC)C(c2cccc(OCC(N)=O)c2)C(C#N)=C(N)O1 (centres undefined)	-101*	-10%	-18%	-30%	-10%	2%
CC(=O)Nc1ccc(NS(=O)(=O)c2cc([N+](=O)[O-])ccc2C)cc1	-71*	13%	-5%	8%[46.1 µM]	-3%	-1%
CC(=O)N1c2ccc(S(=O)(=O)N3CCC(C(=O)Nc4cccc(Cl)c4)CC3)cc2CC1C (centres undefined)	-88*	u	-6%	x	u	x
SMILES	HCMV antiviral	FMDV inh	FBPA Giardia inh	Marburg entry inh	HCV inh	LASV entry inh
O=C(C1CCN(c2ncnc3c2nc2n3CCCCC2)CC1)N1CCN(c2ccc(F)cc2)CC1	-33	32µM*	10%	x	14%	-11%[46.1 µM]
COc1ccc(C(=O)NC(=S)Nc2ccc(CN3CCOCC3)cc2)cc1Br	-64*	u	u	x	-5%	x
O=C(Nc1cccc(Cl)c1Cl)c1cc(S(=O)(=O)N2CCC3(CC2)OCCO3)ccc1F	-24	-11%	x	x	x	2%[46.1 µM]
CO[C@H]1COC(=O)C/C=C\[C@H](C)COC(=O)[C@@H](C)NC(=O)C/C=C\[C@@H]1C	x	x	-1%[12.9 µM]	x	x	x
CC1CN(CC(=O)NCC2(N3CCOCC3)CCCC2)Cc2cc(Cl)ccc2O1 (centres undefined)	x	-4%	x	x	x	x
CCOc1cccc(-c2nn(-c3ccccc3)cc2/C=C(/C#N)C(=O)NCCCn2ccnc2)c1	u	u	3%	u	18µM*	u
C/C(CC(=O)Nc1ccc(F)cc1)=N\NC(=O)c1ccccn1	u	35%	-22%	3%	u	u
COc1ccc(NC(=O)c2ccc(NCCCN3CCOCC3)c([N+](=O)[O-])c2)cc1	-1	-6%	-4%	-17%	13µM*	7%
COC(=O)c1cc(C(=O)N2CCN(c3ccccc3OC)CC2)cc([N+](=O)[O-])c1	u	-7%	-16%	u	-26%	-28%
